Measured values published in PubChem BioAssay AID1159580 (chemical genetic matrix, 2015).
“And” between values parts separate entries of the source, which are not always exact repeats. Equal values may be shown once. About 2,000 (36%) of roughly 5,500 compounds were called active. Not shown: some 18% with an inconclusive outcome. Rule as the data show it: active = normalized growth mostly below about 0.91 (no sharp cut-off); inconclusive = no clear call, values can overlap the other calls; inactive = mostly above about 0.92. The list shows a part of the results.

Experiment: chemical genetic growth profiling, strain panel (AID 1159580);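 also: tested at 20 µM; growth read once vehicle control cultures reached saturation at 30 °C; 1 = growth at the plate median or of vehicle wells; lower values mean less growth of the strain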
Conditions: S. cerevisiae deletion strains, growth OD

Measured: normalized growth

O=NN(CCCl)C(=O)NCCCl
inactive: locus YAL021C, strain ccr4, stronger effect = lower value 0.923 | locus YAL026C, strain drs2, stronger effect = lower value 0.955 | locus YAL030W, strain snc1, stronger effect = lower value 0.958 | locus YAL040C, strain CLN3, stronger effect = lower value 0.974 | locus YBL061C, strain skt5, stronger effect = lower value 0.942 | locus YBR009C, strain hhf1, stronger effect = lower value 0.912 | locus YBR021W, strain FUR4, stronger effect = lower value 0.954 | locus YBR023C, strain chs3, stronger effect = lower value 0.942 | locus YBR171W, strain sec66, stronger effect = lower value 0.92 | locus YBR229C, strain ROT2, stronger effect = lower value 0.986 | locus YCL029C, strain bik1, stronger effect = lower value 0.995 | locus YCL069W, strain vba3, stronger effect = lower value 0.962 | locus YCR088W, strain abp1, stronger effect = lower value 0.958 | locus YDL005C, strain med2, stronger effect = lower value 0.958 | locus YDL035C, strain GPR1, stronger effect = lower value 0.909 | locus YDL040C, strain nat1, stronger effect = lower value 0.959 | locus YDL074C, strain BRE1, stronger effect = lower value 0.93 | locus YDL101C, strain DUN1, stronger effect = lower value 0.964 | locus YDL134C, strain PPH21, stronger effect = lower value 0.979 | locus YDL185W, strain tfp1, stronger effect = lower value 0.98 | locus YDL192W, strain arf1, stronger effect = lower value 0.976 | locus YDR001C, strain nth1, stronger effect = lower value 0.96 | locus YDR069C, strain doa4, stronger effect = lower value 0.95 | locus YDR101C, strain arx1, stronger effect = lower value 0.994 | locus YDR137W, strain rgp1, stronger effect = lower value 0.943 | locus YDR150W, strain NUM1, stronger effect = lower value 1.01 and 0.989 | locus YDR162C, strain NBP2, stronger effect = lower value 0.988 | locus YDR195W, strain ref2 0.997 | locus YDR297W, strain sur2, stronger effect = lower value 0.965 | locus YDR318W, strain mcm21, stronger effect = lower value 0.966 | locus YDR335W, strain msn5, stronger effect = lower value 0.96 | locus YDR388W, stronger effect = lower value 0.983 | locus YEL037C, strain rad23, stronger effect = lower value 0.94 | locus YEL061C, strain CIN8 (second series), stronger effect = lower value 0.952 | locus YEL061C, strain CIN8, stronger effect = lower value 1.04 | locus YER002W, strain NOP16, stronger effect = lower value 1.02 | locus YER110C, stronger effect = lower value 0.986 | locus YER111C, strain swi4, stronger effect = lower value 0.958 | locus YER155C, strain BEM2, stronger effect = lower value 1 | locus YER167W, strain BCK2, stronger effect = lower value 1.02 | locus YGL086W, strain mad1, stronger effect = lower value 0.956 | locus YGL167C, strain pmr1, stronger effect = lower value 0.959 | locus YGL173C, strain kem1, stronger effect = lower value 0.922 | locus YGL227W, strain vid30, stronger effect = lower value 0.925 | locus YGL248W, strain PDE1, stronger effect = lower value 0.943 | locus YGL253W, strain hxk2, stronger effect = lower value 0.985 | locus YGR078C, strain PAC10, stronger effect = lower value 0.991 | locus YGR229C, strain SMI1, stronger effect = lower value 0.823 | locus YGR252W, strain gcn5, stronger effect = lower value 0.777 | locus YHR027C, strain rpn1, stronger effect = lower value 0.948 | locus YHR079C, strain IRE1 (second series), stronger effect = lower value 0.988 | locus YHR094C, strain hxt1, stronger effect = lower value 0.994 | locus YHR129C, strain ARP1, stronger effect = lower value 0.991 | locus YHR200W, strain rpn10, stronger effect = lower value 0.958 | locus YIL066C, strain RNR3, stronger effect = lower value 0.994 | locus YIL073C, strain SPO22, stronger effect = lower value 0.928 | locus YIR030C, strain dcg1, stronger effect = lower value 0.991 | locus YJL092W, strain hpr5, stronger effect = lower value 0.922 | locus YJL095W, strain BCK1 (second series), stronger effect = lower value 0.963 | locus YJL115W, strain asf1, stronger effect = lower value 0.923 | locus YJL134W, strain LCB3, stronger effect = lower value 0.997 | locus YJL154C, strain vps35, stronger effect = lower value 0.975 | locus YJL166W, strain qcr8, stronger effect = lower value 0.923 | locus YJL168C, strain set2, stronger effect = lower value 1 | locus YJL187C, strain SWE1 (second series), stronger effect = lower value 1 | locus YJL187C, strain SWE1, stronger effect = lower value 0.944 | locus YJR075W, strain HOC1, stronger effect = lower value 0.995 | locus YKL068W, stronger effect = lower value 0.997 | locus YKL085W, strain MDH1 (second series), stronger effect = lower value 0.994 | locus YKL085W, strain MDH1, stronger effect = lower value 0.994 | locus YKL190W, strain CNB1, stronger effect = lower value 1.03 | locus YKR001C, strain vps1, stronger effect = lower value 0.904 | locus YKR026C, strain gcn3, stronger effect = lower value 0.983 | locus YKR091W, strain srl3, stronger effect = lower value 0.975 | locus YLL001W, strain dnm1, stronger effect = lower value 0.963 | locus YLL026W, stronger effect = lower value 0.973 | locus YLL041C, strain sdh2, stronger effect = lower value 0.957 | locus YLR027C, strain aat2, stronger effect = lower value 0.934 | locus YLR039C, strain RIC1, stronger effect = lower value 1.08 | locus YLR058C, strain SHM2, stronger effect = lower value 0.984 | locus YLR102C, strain apc9, stronger effect = lower value 0.99 | locus YLR258W, strain gsy2, stronger effect = lower value 0.965 | locus YLR262C, strain YPT6 (second series), stronger effect = lower value 0.939 | locus YLR262C, strain YPT6, stronger effect = lower value 0.988 | locus YLR268W, strain sec22, stronger effect = lower value 0.957 | locus YLR330W, strain CHS5, stronger effect = lower value 0.989 | locus YLR342W, strain FKS1 (second series), stronger effect = lower value 0.967 | locus YLR342W, strain FKS1, stronger effect = lower value 0.958 | locus YLR370C, strain arc18, stronger effect = lower value 0.972 | locus YLR371W, strain rom2, stronger effect = lower value 0.972 | locus YLR384C, strain iki3, stronger effect = lower value 0.96 | locus YML016C, strain PPZ1, stronger effect = lower value 0.989 | locus YML032C, strain rad52, stronger effect = lower value 0.915 | locus YML124C, strain tub3, stronger effect = lower value 0.997 | locus YMR078C, strain ctf18, stronger effect = lower value 0.98 | locus YMR125W, strain sto1, stronger effect = lower value 0.961 | locus YMR129W, stronger effect = lower value 0.967 | locus YMR205C, strain PFK2, stronger effect = lower value 0.878 | locus YMR223W, strain ubp8, stronger effect = lower value 0.918 | locus YMR231W, strain pep5, stronger effect = lower value 0.973 | locus YMR263W, strain SAP30, stronger effect = lower value 0.948 and 0.997 | locus YMR307W, strain GAS1, stronger effect = lower value 0.781 and 0.985 | locus YNL067W, strain RPL9B, stronger effect = lower value 0.947 | locus YNL175C, strain NOP13, stronger effect = lower value 0.984 | locus YNL197C, strain WHI3, stronger effect = lower value 1.01 | locus YNL209W, strain ssb2, stronger effect = lower value 0.965 | locus YNL224C, strain SQS1, stronger effect = lower value 1 | locus YNL233W, strain BNI4, stronger effect = lower value 0.959 | locus YNL271C, strain bni1, stronger effect = lower value 0.947 | locus YNL307C, strain MCK1, stronger effect = lower value 0.96 | locus YNL322C, strain KRE1, stronger effect = lower value 1 | locus YNR049C, strain mso1, stronger effect = lower value 0.964 | locus YNR052C, strain pop2, stronger effect = lower value 0.994 | locus YOL006C, strain TOP1, stronger effect = lower value 0.789 | locus YOL012C, strain htz1 0.791 | locus YOL147C, strain pex11, stronger effect = lower value 0.981 | locus YOR061W, strain CKA2, stronger effect = lower value 0.996 | locus YOR069W, strain VPS5, stronger effect = lower value 0.996 | locus YOR070C, strain gyp1, stronger effect = lower value 0.968 | locus YOR080W, strain dia2, stronger effect = lower value 0.924 | locus YOR083W, strain WHI5 (second series), stronger effect = lower value 1.01 | locus YOR136W, strain idh2, stronger effect = lower value 0.967 | locus YOR144C, strain elg1, stronger effect = lower value 0.984 | locus YOR265W, strain rbl2, stronger effect = lower value 0.957 | locus YOR290C, strain snf2, stronger effect = lower value 0.872 | locus YOR316C, strain cot1, stronger effect = lower value 0.989 | locus YPL051W, strain arl3, stronger effect = lower value 0.942 | locus YPL055C, strain LGE1, stronger effect = lower value 0.777 | locus YPL078C, strain atp4, stronger effect = lower value 0.918 | locus YPL106C, strain sse1, stronger effect = lower value 1.05 | locus YPL240C, strain hsp82, stronger effect = lower value 0.976 | locus YPR119W, strain clb2, stronger effect = lower value 0.992 | locus YPR141C, strain kar3, stronger effect = lower value 0.991 | locus YPR163C, strain tif3, stronger effect = lower value 0.984 | locus YPR167C, strain met16, stronger effect = lower value 0.991
1.03 (inactive) and 0.315 (active): locus YHR030C, strain SLT2, stronger effect = lower value
0.928 (inactive) and 0.341 (active): locus YJL095W, strain BCK1, stronger effect = lower value
active: locus YBR231C, strain swc5, stronger effect = lower value 0.604 | locus YBR279W, strain paf1, stronger effect = lower value 0.929 | locus YCL011C, strain gbp2, stronger effect = lower value 0.902 | locus YCL016C, strain dcc1, stronger effect = lower value 0.847 | locus YCL061C, strain MRC1, stronger effect = lower value 0.916 | locus YDR159W, strain sac3, stronger effect = lower value 0.855 | locus YDR334W, strain swr1, stronger effect = lower value 0.876 | locus YDR392W, strain spt3, stronger effect = lower value 0.562 | locus YDR502C, strain sam2, stronger effect = lower value 0.881 | locus YEL003W, strain gim4, stronger effect = lower value 0.803 | locus YER015W, strain faa2, stronger effect = lower value 0.899 | locus YER016W, strain bim1, stronger effect = lower value 0.875 | locus YER155C, strain BEM2 (second series), stronger effect = lower value 0.583 | locus YFR010W, strain ubp6, stronger effect = lower value 0.836 | locus YGL078C, strain dbp3, stronger effect = lower value 0.912 | locus YGL240W, strain doc1, stronger effect = lower value 0.682 | locus YGR135W, strain pre9, stronger effect = lower value 0.846 | locus YHR013C, strain ard1, stronger effect = lower value 0.64 | locus YHR079C, strain IRE1, stronger effect = lower value 0.298 | locus YHR142W, strain chs7, stronger effect = lower value 0.87 | locus YIL125W, strain kgd1, stronger effect = lower value 0.926 | locus YJL129C, strain trk1, stronger effect = lower value 0.759 | locus YJL164C, strain tpk1, stronger effect = lower value 0.878 | locus YJR043C, strain POL32, stronger effect = lower value 0.74 | locus YJR066W, strain TOR1, stronger effect = lower value 0.389 | locus YKL009W, strain mrt4, stronger effect = lower value 0.851 | locus YKL160W, strain elf1, stronger effect = lower value 0.86 | locus YLR113W, strain HOG1, stronger effect = lower value 0.312 | locus YLR221C, strain rsa3, stronger effect = lower value 0.851 | locus YLR320W, strain mms22, stronger effect = lower value 0.589 | locus YLR357W, strain rsc2, stronger effect = lower value 0.813 | locus YLR418C, strain cdc73, stronger effect = lower value 0.601 | locus YML120C, strain ndi1, stronger effect = lower value 0.852 | locus YMR058W, strain fet3, stronger effect = lower value 0.878 | locus YNL071W, strain lat1, stronger effect = lower value 0.914 | locus YNL183C, strain NPR1, stronger effect = lower value 0.368 | locus YNL248C, strain rpa49, stronger effect = lower value 0.763 | locus YNL250W, strain rad50, stronger effect = lower value 0.852 | locus YNL298W, strain CLA4, stronger effect = lower value 0.888 | locus YNL322C, strain KRE1 (second series), stronger effect = lower value 0.764 | locus YOR001W, strain rrp6, stronger effect = lower value 0.751 | locus YOR083W, strain WHI5, stronger effect = lower value 0.844 | locus YOR106W, strain vam3, stronger effect = lower value 0.786 | locus YOR184W, strain ser1, stronger effect = lower value 0.783 | locus YOR231W, strain MKK1, stronger effect = lower value 0.295 | locus YOR270C, strain vph1, stronger effect = lower value 0.638 | locus YPL256C, strain CLN2, stronger effect = lower value 0.352 | strain wtn01, stronger effect = lower value 0.853
